Assay results from PubChem BioAssay AID1779 (Sanford-Burnham Center for Chemical Genomics, 2009).
Out of some 290,000 compounds screened, about 160 (0.055%) were called active. This is one part of a sample in which actives are shown more often than they occur. Rule as the data show it: active = inhibition above about 50%; inactive = the rest.

The compounds below were run against Tyrosine-protein phosphatase non-receptor type 22 (Homo sapiens) (UniProt Q9Y2R2) (assay: inhibitors of LYP phosphatase, biochemical, fluorescence intensity, uHTS (AID 1779;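 also: plate controls were vehicle with enzyme for no effect and no enzyme for full effect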)). Details: recombinant LYP phosphatase, at 11.5 µM, active compounds read high.
Chain of Tyrosine-protein phosphatase non-receptor type 22 (Homo sapiens) (Q9Y2R2 whole entry, looked up): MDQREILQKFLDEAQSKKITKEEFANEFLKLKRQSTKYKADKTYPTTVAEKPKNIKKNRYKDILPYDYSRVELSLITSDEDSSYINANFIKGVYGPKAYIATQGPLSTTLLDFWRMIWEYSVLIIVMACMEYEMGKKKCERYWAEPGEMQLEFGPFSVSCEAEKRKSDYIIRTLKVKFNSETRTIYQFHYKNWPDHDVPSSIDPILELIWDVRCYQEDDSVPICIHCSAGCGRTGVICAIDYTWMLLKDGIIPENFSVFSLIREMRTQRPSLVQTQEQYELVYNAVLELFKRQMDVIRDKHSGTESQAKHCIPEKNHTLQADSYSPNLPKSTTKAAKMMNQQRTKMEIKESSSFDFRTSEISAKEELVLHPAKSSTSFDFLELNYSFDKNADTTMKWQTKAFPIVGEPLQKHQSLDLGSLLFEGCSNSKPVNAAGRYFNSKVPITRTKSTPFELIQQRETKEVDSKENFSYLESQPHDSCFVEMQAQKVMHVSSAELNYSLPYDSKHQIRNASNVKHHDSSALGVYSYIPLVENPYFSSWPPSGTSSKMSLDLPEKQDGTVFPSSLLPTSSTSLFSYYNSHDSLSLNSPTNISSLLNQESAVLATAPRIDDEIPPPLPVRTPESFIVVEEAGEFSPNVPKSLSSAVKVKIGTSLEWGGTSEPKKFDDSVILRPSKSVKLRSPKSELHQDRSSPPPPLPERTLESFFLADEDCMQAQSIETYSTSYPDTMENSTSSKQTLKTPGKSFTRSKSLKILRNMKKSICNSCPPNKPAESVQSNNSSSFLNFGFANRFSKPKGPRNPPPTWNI

inhibition, inactive:
O=C(O)CC/C(=N/NC(=O)c1cn(-c2ccccc2)nc1-c1ccccc1)C(=O)O -3.5%, CCC(=O)NCCc1cc2ccc(C)c(C)c2[nH]c1=O 1.7%, COCCNC(=O)c1ccc2c(Cl)c3c(nc2c1)CCC3 -7.1%, Cc1csc2ncc(C(=O)N3CCCc4ccccc43)c(=O)n12 -4%, N#C/C(=C\c1ccc(OCc2ccccc2)cc1)C(=O)Nc1ccc(C(=O)O)cc1 3%, CCOc1c(O)ccc(C2NC(=O)N(C)C(C)=C2C(=O)OC)c1[N+](=O)[O-] (configuration not stated) 4%, Cc1cc(/C=N/n2cnnc2)c(O)c([N+](=O)[O-])c1 -3.1%, CCNc1nc(N)nc(-c2cc(Cl)ccc2OC)n1 -2.6%, COc1ccc(/C=N/NC(=O)COc2ccc3ccccc3c2)c(C(=O)O)c1OC -2.9%, Cc1cc(N2C(=O)C(O)=C(C(=O)c3cc4ccccc4o3)C2c2ccc(Br)cc2)no1 (configuration not stated) 2.4%, N#C/C(=C\c1ccccc1O)C(=O)Nc1cccnc1 -9%, O=C(COc1ccc(/C=N/NC(=O)c2ccncc2)cc1)Nc1cccc([N+](=O)[O-])c1 -3.3%, COC(=O)C(C)n1cnc2c(nnn2-c2ccc(C)cc2)c1=O (configuration not stated) -13%, CC(=O)NCCc1cc2ccc(C)c(C)c2[nH]c1=O 0.4%, CC(=O)N1CCc2c(sc3c2c(=O)n(-c2ccccc2)c(=O)n3CC(=O)NCC2CCCO2)C1 (configuration not stated) -11%, O=C(NC(=S)Nc1ccc(S(=O)(=O)Nc2nccs2)cc1)C1CC1 1%, Cc1nn(C(C)C(=O)NCCCN2CCCCCC2)c(=O)c2c1sc1ccccc12 (configuration not stated) -12.7%, Cc1cc(C)n(C(C)CNS(=O)(=O)c2ccccc2)n1 (configuration not stated) -6.8%, CC(O)CNc1nc2c(c(=O)n(Cc3ccc(Cl)c(Cl)c3)c(=O)n2C)n1C (configuration not stated) -3.6%, CCCC(=O)Nc1ccc(Cl)c(NC(=O)CC)c1 -12.2%, CC(=O)CCn1cnc([N+](=O)[O-])n1 -3.7%, OCC1(CCc2ccccc2)CCN(Cc2cc(Cl)ccc2O)CC1 -10.5%, COc1ccc(N(C(=O)CNC(=O)c2ccco2)C(C(=O)NCC2CCCO2)c2ccccc2)cc1 (configuration not stated) -11.7%, COc1ccc(-c2sc3ccccc3c2C#CC2(O)CCCCC2)cc1 -5%, CC(=O)c1ccc2c(c1)C1C=CCC1C(C(=O)O)N2 (configuration not stated) 3.3%, COc1cc(SC#N)ccc1N=Cc1c(C)[nH]n(-c2ccc(C)c(C)c2)c1=O -5.7%, O=C(NCCCN1CCCC1=O)c1cccs1 2.8%, Nc1ccc2nc3c(=O)n(C4CCCCC4)c(=O)[nH]c3nc2c1 4.7%, COc1ccccc1CC(NC(C)=O)C(=O)NC1CCN(C(=O)Nc2ccc(F)cc2)CC1 (configuration not stated) -8%, CCCCCOc1ccc(Cl)cc1CN1CCOCC1 -8.9%, Cc1c(C(=O)O)sc2nc(/C=C/c3cccc(F)c3)[nH]c(=O)c12 -4.3%, CCOc1cc(N2CCOCC2)c(OCC)cc1NC(=O)c1c(-c2ccccc2Cl)noc1C 2.6%, CSc1nc2ccc(NS(=O)(=O)c3ccc(Cl)s3)cc2s1 1.1%, c1ccc(-c2nc(-c3ccccn3)nc(-c3ccccn3)n2)nc1 -4%, N#Cc1ccc(N/N=C/c2cn(-c3ccccc3)nc2-c2ccccc2)c([N+](=O)[O-])c1 -1.1%, O=C(CCCCn1c(=O)c2ccccc2n(Cc2ccccc2)c1=O)NC1CCN(Cc2ccccc2)CC1 -1.4%, CC1Cc2ccccc2N1CC(=O)Nc1ccc(S(=O)(=O)N(C)C)cc1 (configuration not stated) 0.3%, COc1ccc(N2C(=O)CC(NC34CC5CC(CC(C5)C3)C4)C2=O)c(OC)c1 (configuration not stated) -6.7%, O=C(NNC(=O)c1ccccc1)C(=O)N1CCCCC1 2.5%, COc1ccc(C(=O)Nc2ccc(Cl)cn2)cc1Cl 0.7%, CCOC(=O)NC(=O)C(=CNc1cccc(OC)c1)C(=O)NC(=O)OCC -7.5%, CCC1CCCCN1CCCNC(=O)c1ccc(CS(=O)(=O)c2ccccc2C)o1 (configuration not stated) -13.2%, CCOC(=O)CSc1nc2ccccc2c(=O)n1CC 1.2%, CC1=NNC(=O)C1CCC(=O)N/N=C(\C)c1ccccc1 (configuration not stated) -4.6%, COc1cccc(-n2c(=O)c3sccc3n(CC(=O)NCC3CCCO3)c2=O)c1 (configuration not stated) -10.8%, NC(=O)c1nn(-c2ccccc2)nc1NC(=O)CSc1nnnn1-c1ccc(Cl)cc1 5.7%, CCOC(=O)c1sc2nc3c(SCCC#N)cc(C(=O)c4cc(F)ccc4O)cn3c(=O)c2c1C 1.4%, Cc1ccc(CNS(=O)(=O)c2ccc(C(C)(C)C)cc2)n1C -5.6%, CCC(=O)N(Cc1cc2cc(OC)ccc2[nH]c1=O)c1cccc(C)c1 -4.9%, O=C1CC(c2ccccc2)CN1C(=O)c1cccnc1 (configuration not stated) -10.4%, N#C/C(=C(/O)c1ccc(C(=O)c2ccccc2)cc1)c1nc2ccccc2[nH]1 -4.1%, O=C1C2C(C(=O)N1/N=C/c1ccc([N+](=O)[O-])o1)C1C=CC2C12CC2 (configuration not stated) -11.3%, Cc1cccc(OCC(O)CN2CCOCC2)c1 (configuration not stated) -8.2%, CS(=O)(=O)N1CCc2cc(C(=O)NC3CC3)ccc21 -10.8%, COc1ccc(CNC(=O)c2cc(-c3cc(C)cc(C)c3O)n[nH]2)cc1 4%, O=C(O)C1CC=CCC1C(=O)Nc1ccc(F)c(F)c1 (configuration not stated) 6.1%, COc1ccccc1CNC(=O)CCC(=O)N1CCOc2ccc(C)cc21 -4.7%, CCOc1ccc(C2C(C#N)=C(N)Oc3cc(C)n(CCN(C)C)c(=O)c32)cc1OCC (configuration not stated) -1.7%, Cc1noc(C)c1COC(=O)c1ccc(S(=O)(=O)N2CCCCC2)cc1 -3.8%, O=C(NCc1ccc(F)cc1)c1c2c(nc3ccccc13)CCC2 3.5%, O=C(c1ccco1)N1CCN(C(=O)C2CC(=O)N(c3ccc(Cl)cc3)C2)CC1 (configuration not stated) -14.5%, Cc1c(C(=O)O)sc2nc(/C=C/c3cccc(O)c3)[nH]c(=O)c12 -5.3%, CC(=O)c1ccc2noc(-c3cccc(C)c3)c2c1 8.5%, CCc1nc(CNC(=O)c2cc(OC)c(OC)c(OC)c2)no1 -4.2%, Cc1nc(-c2ccc(S(=O)(=O)N3CCN(CCc4ccccc4)CC3)s2)cs1 -0.7%, C=CCc1ccc(OC)c(OC)c1 -8.6%, CC(=O)Nc1ccc(S(=O)(=O)NNC(=O)COc2ccc(C(C)(C)C)cc2)cc1 -2.6%, Cc1ccc(NC(=Nc2ccc(Br)cc2)N2CCOCC2)cc1C -2.9%, NC(=O)c1nc(-c2cccs2)nc2c1[nH]c(=O)n2-c1ccc(F)cc1 -3.8%, COc1ccc(NC(=O)CC2C(=O)N(Cc3ccccc3)C(=S)N2CCN2CCOCC2)cc1 (configuration not stated) -3.6%, Cc1ccccc1Cn1cc(NC(=O)c2cc(-c3ccco3)on2)cn1 -0.1%, COc1cc(/C=C2\SC(=O)N(c3ccccc3Cl)C2=O)cc([N+](=O)[O-])c1O 11.7%, COc1ccccc1N1CCN(C(=O)C2CCN(C(=O)c3ccccc3C)CC2)CC1 -10.9%, CC1CCN(C(=O)Cn2c(SCC(=O)Nc3nccs3)nc3ccccc32)CC1 -1%, CC(C)(C)c1nc(S(=O)(=O)c2ccc(Cl)cc2)c(N2CCOCC2)o1 -10.6%, COc1cccc(-c2onc3ccc(C(=O)/C=C/N(C)C)cc23)c1 2.8%, CCc1cccc(NC(=O)C2CCCN(c3ncnc4c3nc3n4CCCCC3)C2)c1 (configuration not stated) -6.4%, CN1CCN(C(=O)c2cc3cc(F)ccc3[nH]2)CC1 -9.9%, Fc1ccc(-c2csc(=S)[nH]2)cc1 -2%, COCCn1c(C)cc(C(=O)COc2ncnc3ccc(Br)cc23)c1C -1.5%

inhibition, active:
Cc1ccc(S(=O)(=O)c2nc(-c3ccccc3)oc2NCCN2CCOCC2)cc1 67.9%, O=C(Cc1cccs1)N1CCN(c2ccc([N+](=O)[O-])cc2)CC1 70%, COC(=O)N/N=C(\C)c1ccc2ccccc2c1OC(F)F 68%, C=CCc1cccc2cc(C(=O)Nc3ccc(S(=O)(=O)Nc4nnc(CC)s4)cc3)c(=O)oc12 71.3%, CCn1cc(CNC(=O)c2cc([N+](=O)[O-])c(C)c([N+](=O)[O-])c2)cn1 55.6%, Cc1cc(NC(=O)Cn2c(=O)n(CCCCC(=O)NC3CCN(Cc4ccccc4)CC3)c(=O)c3ccccc32)n[nH]1 73.8%, Cc1ccc2[nH]c(=O)cc(C(=O)OCC(=O)c3ccccc3)c2c1 70.6%, CCOC(=O)c1ccc(NC(=S)NC(=O)COc2ccccc2)cc1 69.2%, O=C(O)c1ccc(NC(=S)NC(=O)c2ccc(-c3ccc(Br)cc3)o2)cc1 86.9%, N#CC(C(=O)NC1CCCCC1)=C1CCCCC1 62.7%, O=C1C=C(NCCNc2c(F)c(F)c(CO)c(F)c2F)CCC1 72.7%, COc1ccc(Cn2c3nc4ccccc4nc3c3c(=O)n(Cc4ccco4)c(C)nc32)cc1 55.8%, COc1ccc(C2SCC(=O)N2CCCN(C)C)cc1 (configuration not stated) 50.7%, COc1ccc2c(-c3ccccc3)cc(N3CCOCC3)nc2c1 72.7%, COc1cc(SC#N)ccc1N=Cc1c(C)[nH]n(-c2ccc(Cl)cc2)c1=O 80.6%, CCCC(=O)NCCc1cc2ccc(C)c(C)c2[nH]c1=O 67.2%, CCOc1ccccc1NC(=O)CSc1nnc(Cc2cccn2C)n1-c1ccc(F)cc1 64.9%
